From PubChem BioAssay
Calls of active or inactive are those of the source. Unless noted, the rule behind the calls is not given here.

What was measured:
[1] = anti-His antibody binders, primary screen, artefact control for SMM control protein annotation, biochemical, small-molecule microarray, 635 nm fluorescence (AID 1128); conditions: anti-His Alexa647 antibody binding, higher = more signal;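 note: score merges feature fluorescence with signal-to-noise for each printed compound spot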
[2] = system: Human papillomavirus type 1a E7 protein (residues 1-88); assay: HPV1a E7 small-molecule binders, primary screen, biochemical, small-molecule microarray, residues 1-88, 635 nm (AID 1129); conditions: small-molecule microarray binding, fluorescence 635 nm; higher = more signal
[3] = target: Focal adhesion kinase 1 (Homo sapiens) (UniProt Q05397); assay: small-molecule microarray binders of FAK, primary screen, biochemical, 635/667 nm fluorescence, BSA, DTT (AID 1130); conditions: PTK2 binding, 635 nm fluorescence, higher = more signal;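 note: composite of spot emission at 667 nm and signal to noise over triplicate slides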
[4] = system: Fibrinogen (Alexa647-labelled); assay: fibrinogen binders on compound microarrays, profiling panel, artefact control for SMM control-protein annotation, biochemical, small-molecule microarray, 635/667 nm fluorescence (AID 1131); conditions: fibrinogen-A647 binding fluorescence, higher = more signal;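 note: z-score merges 667 nm fluorescence with per-spot signal-to-noise over triplicate slides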
[5] = target: Follistatin (Homo sapiens) (UniProt P19883); assay: follistatin binders on small-molecule microarrays, primary screen, biochemical, small-molecule microarray, 635/667 nm fluorescence (AID 1132); conditions: FST binding, 635 nm fluorescence, higher = more signal
[6] = target: Fibroblast growth factor 2 (Homo sapiens) (UniProt P09038); assay: FGF2 binders on small-molecule microarrays, primary screen, biochemical, small-molecule microarray, 635/667 nm fluorescence (AID 1133); conditions: small-molecule microarray binding, FGF2, fluorescence 635/667; higher = more signal
[7] = mitochondrial membrane potential change in A549 cells, profiling panel, cell-based, JC-1 fluorescence, basal, 24 h, 100 nL (AID 1138); conditions: higher = more signal;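 note: A549 lung adenocarcinoma cells under basal conditions with no added stimulus; test concentration not given here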
Lefty1 = Lefty1 binders on small-molecule microarrays, primary screen, biochemical, small-molecule microarray, 635/667 nm fluorescence (AID 1139); conditions: small-molecule microarray binding, fluorescence 635/667; higher = more signal
[8] = system: wheat germ agglutinin (Triticum aestivum), Alexa647-labelled; assay: wheat germ agglutinin binders on compound microarrays, profiling panel, artefact control for SMM control-protein annotation, biochemical, small-molecule microarray, 635/667 nm fluorescence (AID 1140); conditions: WGA-A647 binding, 635 nm fluorescence, higher = more signal;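 note: score merges 667 nm feature emission with signal to noise over triplicate slides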
[9] = target: Luciferin 4-monooxygenase (Photinus pyralis) (UniProt P08659); assay: firefly luciferase enzyme inhibitors, primary screen, biochemical, luminescence, purified enzyme, 2006 set (AID 1141); conditions: SteadyGlo luminescence, 30 min, higher = more signal, called active from +8 up or from −8 down;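 note: cell-free assay with purified firefly luciferase at 100 ng per well in PBS; test concentration not given here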
[10] = system: Wnt5a (protein binding on small-molecule microarray); assay: Wnt5a binders on small-molecule microarray, primary screen, biophysical, 635/667 nm fluorescence (AID 1142); conditions: 635 nm fluorescence, higher = more signal;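 note: fluorescence read at 667 nm with signal to noise per printed feature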
[11] = cell viability in Huh7 cells, primary screen, cytotoxicity control for HCV replication inhibitor project, CellTiter-Glo luminescence, basal, 48 h (AID 1143); conditions: Huh7 HCV replicon, higher = more signal, called active from +8 up or from −8 down;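 note: Huh7 hepatoma cells carrying a hepatitis C replication reporter with no stimulus; test concentration not given here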
[12] = P. aeruginosa biofilm formation inhibitors, primary screen, PAO1 strain, BacTiter-Glo luminescence, LB-PBS (AID 1144); conditions: 12 h, higher = more signal
[13] = CREB reporter modulators without forskolin, primary screen, cell-based, PC12, CRE-LacZ reporter, unstimulated (AID 1145); conditions: no forskolin, luminescence, 4.5 h, higher = more signal, called active from +8 up or from −8 down
[14] = CREB reporter modulators under forskolin, primary screen, cell-based, PC12, CRE-LacZ reporter, forskolin-stimulated (AID 1146); conditions: luminescence, 4.5 h, higher = more signal, called active from +8 up or from −8 down;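 note: PC12 cells with 6xCRE LacZ reporter stimulated by forskolin 10 µM; beta-galactosidase reporter signal reflecting CREB driven transcription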
[15] = target: Streptavidin (Streptomyces avidinii) (UniProt P22629); assay: streptavidin binders on small-molecule microarray, primary screen, artefact control for SMM compound annotation, biophysical, 635/667 nm fluorescence (AID 1147); conditions: streptavidin binding, higher = more signal;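 note: signal reflects streptavidin binding to arrayed compounds as a control protein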
[16] = small-molecule binders of probe aInhba, primary screen, biochemical, small-molecule microarray, 635/667 nm fluorescence (AID 1148); conditions: higher = more signal;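 note: score merges 667nm spot fluorescence with signal-to-noise for antibody binding to printed compounds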
Torsin-1A (Homo sapiens) [17] = target: Torsin-1A (Homo sapiens) (UniProt O14656); assay: torsin A binders from cell lysate, primary screen, small-molecule microarray, wild-type, 635/667 nm (AID 1149); conditions: COS7 hTOR1A-WT lysate, 635 nm fluorescence, higher = more signal
Torsin-1A (Homo sapiens) [18] = target: Torsin-1A (Homo sapiens) (UniProt O14656); assay: small-molecule binders of mutant TOR1A in lysate, primary screen, cell lysate, small-molecule microarray, COS7 lysate, 635/667 nm fluorescence (AID 1150); conditions: COS7 hTOR1A mutant lysate, 635 nm fluorescence, higher = more signal;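 note: score pools 667 nm emission and signal to noise measuring lysate protein binding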
[19] = system: Sonic hedgehog protein (Shh); assay: small-molecule binders of Shh protein, primary screen, biochemical, small-molecule microarray, 635/667 nm fluorescence (AID 1151); conditions: small-molecule microarray binding, 635 nm fluorescence; higher = more signal;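 note: Shh protein binding to compounds spotted on small-molecule microarray slides; score combines spot fluorescence intensity with signal-to-noise across triplicate slides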

Fibroblast growth factor 2 (Homo sapiens), sequence (P09038 whole entry, looked up): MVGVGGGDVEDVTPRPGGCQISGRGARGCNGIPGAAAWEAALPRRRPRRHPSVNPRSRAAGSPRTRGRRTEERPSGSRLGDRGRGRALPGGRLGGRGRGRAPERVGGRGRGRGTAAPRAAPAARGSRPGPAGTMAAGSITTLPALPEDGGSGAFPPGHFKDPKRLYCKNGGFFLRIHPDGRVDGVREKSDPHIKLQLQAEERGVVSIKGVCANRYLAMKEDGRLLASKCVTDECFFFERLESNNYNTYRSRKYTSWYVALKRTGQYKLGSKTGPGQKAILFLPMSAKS
Streptavidin (Streptomyces avidinii), sequence (P22629 whole entry, looked up): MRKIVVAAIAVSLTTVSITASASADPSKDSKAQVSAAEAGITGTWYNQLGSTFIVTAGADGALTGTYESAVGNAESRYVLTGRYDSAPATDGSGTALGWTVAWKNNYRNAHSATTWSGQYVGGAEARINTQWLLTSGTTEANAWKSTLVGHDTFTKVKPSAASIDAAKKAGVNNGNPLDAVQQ
Focal adhesion kinase 1 (Homo sapiens), sequence (Q05397 whole entry, looked up): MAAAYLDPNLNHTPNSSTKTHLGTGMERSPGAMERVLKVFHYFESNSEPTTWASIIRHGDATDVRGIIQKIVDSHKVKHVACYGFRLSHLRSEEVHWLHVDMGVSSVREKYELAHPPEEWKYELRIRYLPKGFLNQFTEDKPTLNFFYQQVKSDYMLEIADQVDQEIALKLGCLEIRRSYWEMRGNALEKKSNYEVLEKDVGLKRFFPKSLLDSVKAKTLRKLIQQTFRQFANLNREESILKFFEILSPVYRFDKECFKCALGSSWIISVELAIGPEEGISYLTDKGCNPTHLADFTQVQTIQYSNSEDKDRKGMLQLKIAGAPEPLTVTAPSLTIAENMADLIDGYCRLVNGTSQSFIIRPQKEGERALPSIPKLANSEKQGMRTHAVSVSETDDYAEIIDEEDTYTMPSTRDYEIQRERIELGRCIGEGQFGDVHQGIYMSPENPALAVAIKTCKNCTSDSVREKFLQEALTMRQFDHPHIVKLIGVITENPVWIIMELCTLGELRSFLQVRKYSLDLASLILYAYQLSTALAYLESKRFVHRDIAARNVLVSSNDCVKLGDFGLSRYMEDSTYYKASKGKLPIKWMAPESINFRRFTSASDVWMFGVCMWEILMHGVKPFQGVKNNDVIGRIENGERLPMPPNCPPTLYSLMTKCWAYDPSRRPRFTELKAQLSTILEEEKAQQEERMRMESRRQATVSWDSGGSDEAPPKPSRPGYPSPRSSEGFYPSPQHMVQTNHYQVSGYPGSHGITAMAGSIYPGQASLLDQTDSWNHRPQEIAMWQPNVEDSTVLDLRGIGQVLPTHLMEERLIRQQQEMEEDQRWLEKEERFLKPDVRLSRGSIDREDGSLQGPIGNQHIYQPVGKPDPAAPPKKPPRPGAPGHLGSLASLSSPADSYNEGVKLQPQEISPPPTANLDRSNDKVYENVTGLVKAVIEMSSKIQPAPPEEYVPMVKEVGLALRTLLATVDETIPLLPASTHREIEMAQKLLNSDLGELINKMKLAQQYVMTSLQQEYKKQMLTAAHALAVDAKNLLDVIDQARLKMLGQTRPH
Torsin-1A (Homo sapiens), sequence (O14656 whole entry, looked up): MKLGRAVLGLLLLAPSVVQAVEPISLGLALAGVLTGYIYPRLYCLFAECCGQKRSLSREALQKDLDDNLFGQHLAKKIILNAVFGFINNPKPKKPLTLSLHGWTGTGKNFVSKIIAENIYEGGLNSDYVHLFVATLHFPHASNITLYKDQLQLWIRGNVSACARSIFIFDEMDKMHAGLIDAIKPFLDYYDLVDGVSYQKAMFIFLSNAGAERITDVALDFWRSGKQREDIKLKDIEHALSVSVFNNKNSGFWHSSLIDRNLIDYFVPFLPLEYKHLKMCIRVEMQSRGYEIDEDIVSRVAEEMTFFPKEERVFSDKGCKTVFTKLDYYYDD
Follistatin (Homo sapiens), sequence (P19883 whole entry, looked up): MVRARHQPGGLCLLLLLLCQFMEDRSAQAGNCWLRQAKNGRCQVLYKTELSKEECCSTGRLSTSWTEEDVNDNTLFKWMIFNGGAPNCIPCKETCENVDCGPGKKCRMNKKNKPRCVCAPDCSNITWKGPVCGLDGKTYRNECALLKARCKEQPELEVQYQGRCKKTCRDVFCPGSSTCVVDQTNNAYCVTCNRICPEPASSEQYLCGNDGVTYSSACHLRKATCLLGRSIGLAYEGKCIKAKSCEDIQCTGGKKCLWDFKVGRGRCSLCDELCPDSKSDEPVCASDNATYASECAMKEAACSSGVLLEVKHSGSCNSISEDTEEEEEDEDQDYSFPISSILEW
Luciferin 4-monooxygenase (Photinus pyralis), sequence (P08659 whole entry, looked up): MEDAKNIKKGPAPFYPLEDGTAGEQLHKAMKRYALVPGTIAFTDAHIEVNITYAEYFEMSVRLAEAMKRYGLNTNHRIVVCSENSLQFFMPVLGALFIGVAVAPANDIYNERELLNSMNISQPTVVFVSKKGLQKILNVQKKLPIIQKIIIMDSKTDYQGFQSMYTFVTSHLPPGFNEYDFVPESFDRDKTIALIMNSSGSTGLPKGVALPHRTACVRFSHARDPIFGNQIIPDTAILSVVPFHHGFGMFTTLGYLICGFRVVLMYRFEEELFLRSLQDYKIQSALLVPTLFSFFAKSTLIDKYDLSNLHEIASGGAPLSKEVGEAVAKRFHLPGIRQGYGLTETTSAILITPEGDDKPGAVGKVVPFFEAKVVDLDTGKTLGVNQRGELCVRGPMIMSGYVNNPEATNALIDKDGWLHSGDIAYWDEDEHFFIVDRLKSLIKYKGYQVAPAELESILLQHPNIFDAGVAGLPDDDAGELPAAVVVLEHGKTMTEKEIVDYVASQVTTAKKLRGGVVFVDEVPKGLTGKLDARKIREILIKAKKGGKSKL

Row | Structure (SMILES) | composite z-score [1] | composite z-score [2] | composite z-score [3] | composite z-score [4] | composite z-score [5] | composite z-score [6] | z-score [7] | composite z-score (Lefty1) | composite z-score [8] | z-score [9] | composite z-score [10] | z-score [11] | z-score [12] | z-score [13] | z-score [14] | composite z-score [15] | composite z-score [16] | composite z-score (Torsin-1A (Homo sapiens) [17]) | composite z-score (Torsin-1A (Homo sapiens) [18]) | composite z-score [19]
1 | CN1C2C=C(c3ccc(CO)cc3)C(C3C(=O)N(C(N)=O)C(=O)C32)C1C1CC1 (stereo not given) | 0.573 | -0.241 | -0.215 | 0.586 | -0.189 | -0.379 | -0.572 | -0.72 | 0.239 | -0.0168 (inactive) | -0.392 | 0.547 (inactive) | -0.522 (inactive) | -0.35 (inactive) | 0.527 (inactive) | 0.0747 | -0.271 | 0.0973 | 0.0517 | -0.104
2 | O=C1c2ccccc2[C@](Cc2ccccc2I)(C(=O)NCCN2CCOCC2)[C@H](c2ccc(CO)cc2)N1Cc1ccccc1C(F)(F)F | 0.218 | 1.18 | 0.334 | 0.88 | 0.447 | 0.0123 | 2.25 | 0.246 | 0.418 | -0.0684 (inactive) | 0.0104 | -3.41 (inactive) | 0.588 (inactive) | 0.0909 (inactive) | 0.655 (inactive) | 0.515 | -0.038 | 0.717 | 0.469 | 0.468
3 | COCCOC(=O)N1C(=O)[C@@]2(c3cc(C#CCCO)ccc31)[C@H](c1ccc(O)cc1)N1[C@H](c3ccccc3)[C@H](c3ccccc3)OC(=O)[C@H]1[C@@H]2C(=O)NC[C@H](O)c1ccccc1 | 2.05 | 1.2 | 0.553 | 0.0868 | 1.17 | 0.767 | -0.703 | 0.958 | -0.333 | -1.52 (inactive) | 0.0153 | -1.64 (inactive) | -0.718 (inactive) | 0.0776 (inactive) | -0.583 (inactive) | -0.331 | 0.0101 | 0.127 | -0.0807 | 1.03
4 | O=C(NCCN1CCOCC1)[C@@H]1c2ccccc2C(=O)N(CC23CC4CC(CC(C4)C2)C3)[C@H]1c1ccc(CO)cc1 | 2.06 | 1.25 | 0.211 | 0.962 | 0.99 | 0.424 | 1.26 | 0.357 | 1.17 | 0.733 (inactive) | 0.617 | -2.69 (inactive) | -0.634 (inactive) | 0.441 (inactive) | -0.0639 (inactive) | 1.12 | 0.0542 | 0.51 | 1.47 | 0.506
5 | Cc1ccc(S[C@]2(C(=O)NCc3ccccc3)CC(=O)N(Cc3ccccc3C(F)(F)F)[C@@H]2c2ccc(CO)cc2I)cc1 | 1.53 | -0.645 | 0.258 | -0.201 | 0.0443 | -0.402 | 1.28 | -1.25 | 0.0776 | -0.913 (inactive) | -0.264 | -1.5 (inactive) | 1.59 (inactive) | 1.06 (inactive) | 2.24 (inactive) | -0.464 | 0.144 | -0.545 | -0.45 | -0.26
6 | CCCCCCCCCCC(O)C1C=CC2C(=O)N(C)C(=O)C2N1Nc1ccccc1 (stereo not given) | -0.901 | -0.339 | 0.365 | -0.624 | -1.68 | -1.84 | 0.172 | -1.75 | -0.848 | -0.319 (inactive) | -0.56 | -0.776 (inactive) | 0.178 (inactive) | 0.819 (inactive) | 0.848 (inactive) | -0.925 | -0.474 | -0.0378 | 0.213 | -1.5
7 | COC(=O)[C@@]1(Cc2ccc(F)cc2)[C@H]2c3cc(C(=O)N(C)C)n(Cc4ccc(C(F)(F)F)nc4)c3C[C@H]2CN1C(=O)c1ccccc1 | 1.33 | 1.27 | 1.61 | 1.02 | 1.05 | -0.234 | 0.453 | 0.853 | 0.895 | 1.57 (inactive) | 0.381 | -3.01 (inactive) | 0.857 (inactive) | 1.91 (inactive) | 1.13 (inactive) | 1.55 | 0.36 | 0.516 | 0.717 | 0.521
8 | Cc1ccc(S[C@]2(C(=O)NCc3ccccc3)CC(=O)N(Cc3ccccc3Cl)[C@@H]2c2ccc(CO)cc2)cc1 | 1.29 | -0.561 | -0.0881 | -0.919 | -0.181 | -0.756 | -0.387 | -0.423 | -0.3 | 0.718 (inactive) | -0.132 | -1.87 (inactive) | -0.491 (inactive) | -0.0512 (inactive) | -0.226 (inactive) | -0.744 | 0.298 | 0.163 | 0.0869 | 0.469
9 | C=CCNC(=O)[C@@H]1[C@H]2C(=O)O[C@H](c3ccccc3)[C@H](c3ccccc3)N2[C@H](c2ccc(O)cc2)[C@@]12C(=O)N(C(=O)OCCOC)c1ccc(C#CCC(C(=O)OC)C(=O)OC)cc12 | 1.06 | 1.19 | 0.214 | 0.271 | 1.13 | 0.722 | 0.556 | 0.719 | 0.94 | 0.367 (inactive) | 0.259 | -3.02 (inactive) | 0.132 (inactive) | -0.438 (inactive) | 0.416 (inactive) | 0.0198 | 0.0074 | 0.586 | 1.3 | 1.37
